Sampled rows, rich in hits. Any-hit rate of the full collection: about 0.9%.
PPARg SRC3 recr – promotes SRC-3 coactivator recruitment by human PPARgamma; P37231; biochemical PPARgamma/SRC-3 coactivator recruitment assay; activation, % at 8 µM; 200,000 compounds, 0.26% hits; AID 731; in the data active means activation above about 23%;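 further: 0% = DMSO and 100% = reference agonist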
Target sequence (P37231 whole entry, looked up): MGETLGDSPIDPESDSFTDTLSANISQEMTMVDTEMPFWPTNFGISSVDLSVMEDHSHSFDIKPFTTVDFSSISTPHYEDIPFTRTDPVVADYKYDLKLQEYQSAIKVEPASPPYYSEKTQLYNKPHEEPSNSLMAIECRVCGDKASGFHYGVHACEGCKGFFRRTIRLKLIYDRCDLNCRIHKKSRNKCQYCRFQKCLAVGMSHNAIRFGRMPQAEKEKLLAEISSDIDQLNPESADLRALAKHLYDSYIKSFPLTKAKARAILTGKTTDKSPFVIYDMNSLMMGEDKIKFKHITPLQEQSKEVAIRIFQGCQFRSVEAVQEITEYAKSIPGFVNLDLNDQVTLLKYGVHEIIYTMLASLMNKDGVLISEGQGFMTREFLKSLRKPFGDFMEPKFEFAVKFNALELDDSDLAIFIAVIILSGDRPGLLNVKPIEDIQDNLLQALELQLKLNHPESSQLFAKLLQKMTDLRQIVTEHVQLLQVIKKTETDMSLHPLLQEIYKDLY
TR-FRET SRC-2 ct – counter-screen for PPARgamma SRC-2 recruitment agonists: TR-FRET artefact. hits give high values. TR-FRET ratio at 8 µM. 200,000 compounds, 0.4% hits; in the data active means TR-FRET ratio above about 2000
SRC1 TRFRET art – TR-FRET artefact, counter-screen to PPARgamma/SRC-1 agonist assay; TR-FRET detection artefact counter-screen, emission ratio; hits give high values; TR-FRET ratio at 8 µM; 99,000 compounds, 0.34% hits; in the data active means TR-FRET ratio above about 2300
PPARg SRC2 recr – agonists of SRC-2 recruitment by human PPARgamma | PPARgamma LBD-SRC-2 recruitment, biochemical | activation, % at 8 µM | 200,000 compounds, 0.34% hits;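 further: 0% = vehicle and 100% = reference agonist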
SRC3 TRFRET art – TR-FRET artefact, counter-screen to PPARgamma/SRC-3 agonist assay; PPARgamma/SRC-3 format; hits give high values; TR-FRET ratio at 8 µM; 99,000 compounds, 0.39% hits; AID 1048; in the data active means TR-FRET ratio above about 2000
PPARg SRC-1 ag – PPARgamma-driven SRC-1 recruitment agonism; P37231; PPARgamma-SRC-1 coactivator recruitment biochemical assay; activation, % at 8 µM; 200,000 compounds, 0.41% hits; AID 631; in the data active means activation above about 19%;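 further: 0% = DMSO and 100% = reference agonist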
PPARg SRC2 ag – human PPARgamma SRC-2 recruitment agonism, confirmation. shares compounds with PPARg SRC3 recr. biochemical SRC-2 recruitment by PPARgamma. activation, % at 8 µM. 790 compounds, 52% hits. AID 1297;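 further: 0% = vehicle alone and 100% = reference agonist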
PPARg SRC1 ag – human PPARgamma SRC-1 recruitment agonism, confirmation; 790 compounds, 43% hits; activation, % at 8 µM; PPARgamma–SRC-1 coactivator recruitment biochemical assay; shares compounds with PPARg SRC3 recr; in the data active means activation above about 20%;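 further: 0% = vehicle wells and 100% = reference agonist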
PPARg SRC3 ag – human PPARgamma SRC-3 recruitment agonism, confirmation. shares compounds with PPARg SRC3 recr. biochemical PPARgamma-SRC-3 coactivator recruitment, agonist mode. activation, % at 8 µM. 790 compounds, 29% hits; in the data active means activation above about 24%;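 further: 0% = vehicle wells and 100% = reference agonist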
Starred values were filed as active, the others as inactive; nt = no result shown. Unless noted, no stated cut-off is given here; in the data, active means activation above about 22%; inactive means the rest.

SMILES	PPARg SRC3 recr	TR-FRET SRC-2 ct	SRC1 TRFRET art	PPARg SRC2 recr	SRC3 TRFRET art	PPARg SRC-1 ag	PPARg SRC2 ag	PPARg SRC1 ag	PPARg SRC3 ag
O=C(NCCCN1CCOCC1)c1cccnc1SCc1ccccc1Cl	-5	1517	1932	-10	1385	2	nt	nt	nt
O=C(Nc1ccc2c(c1)OCCO2)N1CCN(Cc2ccccc2)CC1	-4	1651	1807	0	1342	-7	nt	nt	nt
CCOC(=O)C1C(=O)C=C(/C=C/c2ccc(N(C)C)cc2)CC1c1ccccc1 (configuration not stated)	0	1547	1460	2	1473	0	nt	nt	nt
COc1ccc(-n2ncc3c(NC(C)C)ncnc32)cc1	8	1605	nt	6	nt	19*	6	4	1
O=C(NNC(=S)Nc1ccc(Cl)cc1Cl)c1ccc(N2CCOCC2)c([N+](=O)[O-])c1	3	1659	1947	4	1681	4	nt	nt	nt
CCCCn1c(=S)[nH]c2c(oc3ccc(Cl)cc32)c1=O	18	1792	nt	17	nt	22*	12	5	11
Cc1nc(NC(N)=S)sc1C(=O)Nc1ccccc1	27*	1621	nt	18	nt	14	5	5	5
CN(C)c1ccc(/C=C/c2ccc3ccccc3[n+]2C)cc1	59*	2876*	3396*	94*	2738*	66*	41*	33*	31*
CSc1oc(-c2ccccc2)nc1C(N)=O	30*	1911	nt	19	nt	18	27*	18	17
Cc1ccnc(SCC(=O)Nc2sc3c(c2C#N)CCC(C(C)(C)C)C3)n1 (configuration not stated)	5	1547	nt	9	nt	2	nt	nt	nt
COc1ccc([N+](=O)[O-])cc1N/C(=N/S(=O)(=O)c1ccccc1)c1ccccc1	4	1667	1845	5	1666	-1	nt	nt	nt
Cc1ccc2nc(NC(=O)CSc3ncnc4c3oc3ccccc34)sc2c1	14	1748	nt	10	nt	30*	33*	22*	19
Cc1cc2ccccc2n1CCNC(=O)Cc1ccccc1	8	1639	nt	0	nt	10	nt	nt	nt
COc1ccc(O)c(/C=N/Nc2nc3ccccc3[nH]2)c1	21	1754	2218	26*	1959	7	8	8	9
O=C(Nc1nnc(-c2ccco2)s1)C1CCN(S(=O)(=O)c2ccc(Cl)cc2)CC1	36*	1816	nt	20	nt	34*	24*	20	14
COc1cc(NC(=O)C2CCCCC2)c(OC)cc1NC(=O)CN1CCCCC1	-4	1560	nt	5	nt	-3	nt	nt	nt
O=C(CNC(=O)c1cccs1)OCC(=O)c1ccc2ccccc2c1	3	1722	nt	10	nt	-5	nt	nt	nt
CCc1nc2ccc(C(=O)Nc3cccc(C(C)=O)c3)cc2nc1CC	-4	1617	1697	-7	1517	-2	nt	nt	nt
COc1ccc(-c2csc3[nH]c(=S)n(-c4ccccc4)c(=O)c23)cc1OC	16	2183*	2467*	25*	2099*	18	20	13	14
O=C(N/N=C/C(Br)=C/c1ccccc1)NC1CCCCC1	8	1543	1911	2	1424	3	nt	nt	nt
O=C(Nc1cccc(F)c1)c1ccc2c(c1)OCO2	6	1477	nt	2	nt	-4	nt	nt	nt
Cc1ccc[n+](C2C(c3ccc([N+](=O)[O-])cc3)C(C#N)=C([S-])NC2(O)C2CC2)c1 (configuration not stated)	1	1527	1755	4	1454	6	nt	nt	nt
COc1cccc(OC)c1C(=O)Nc1nnc(-c2cccs2)s1	16	1921	2546*	28*	2204*	31*	27*	21*	20
CN1CCN(C(=O)CSc2cc(=O)n(C)c3ccccc23)CC1	20	2614*	2594*	38*	2760*	34*	29*	17	19
CCNc1nc(Oc2ccc(F)cc2)cc(C(F)(F)F)n1	4	1629	1898	4	1498	-3	nt	nt	nt
SMILES	PPARg SRC3 recr	TR-FRET SRC-2 ct	SRC1 TRFRET art	PPARg SRC2 recr	SRC3 TRFRET art	PPARg SRC-1 ag	PPARg SRC2 ag	PPARg SRC1 ag	PPARg SRC3 ag
COc1cc(CC(=O)N/N=C/c2ccc([N+](=O)[O-])cc2)c([N+](=O)[O-])cc1OC	-1	1599	1795	-8	1495	1	nt	nt	nt
CN(C)CCCN1C(=O)C(O)=C(C(=O)c2cc3ccccc3o2)C1c1ccccc1 (configuration not stated)	90*	3299*	nt	73*	nt	53*	70*	50*	45*
CCCCNC(=O)CSc1cc(=O)n(C)c2ccccc12	43*	2320*	nt	41*	nt	33*	31*	20*	21
Cn1c(-c2sc3cc(C(F)(F)F)cnc3c2-c2cccs2)n[nH]c1=S	22	2200*	2475*	30*	2332*	17	46*	41*	29*
O=C(Nc1nc2c(s1)COc1ccccc1-2)c1cccs1	15	2118*	nt	27*	nt	19	41*	32*	28*
C/C(=N/NS(=O)(=O)c1ccc(Cl)cc1)c1cccc(NC(=O)c2ccc(Cl)cc2Cl)c1	-1	1666	nt	24*	nt	18	7	8	5
S=c1[nH]c(-c2ccccc2)cn1/N=C/c1ccc(Br)cc1	26*	1402	1927	13	1662	30*	12	16	15
COCCN(C(=O)CCC(=O)Nc1ccccn1)C(C(=O)NC1CCCC1)c1ccc(OC)cc1 (configuration not stated)	-3	1409	nt	5	nt	2	nt	nt	nt
O=C(CCc1nnc(CCCc2ccccc2)o1)NCC(F)(F)F	-2	1549	1657	1	1677	6	nt	nt	nt
COc1ccc2nc(SCC(=O)N3CCCCC3)c(C#N)cc2c1	4	1479	1902	-3	1673	4	nt	nt	nt
Cc1ccc(C)c(N2CCN(C(=O)c3ccc(Cn4c(=S)[nH]c5ccc(N6CCOCC6)cc5c4=O)cc3)CC2)c1	28*	3479*	4039*	17	3971*	26*	7	3	6
Cc1cc2cc(CNC(=O)c3cc4ccccc4o3)ccc2n1C	32*	2988*	nt	18	nt	22*	41*	32*	23
CCn1c(=O)c(=O)[nH]c2cc(C(=O)NC3CC3)ccc21	0	1462	1982	2	1661	3	nt	nt	nt
Cc1ccc(-n2c(C)cc(C)c(C#N)c2=O)cc1Cl	10	1504	nt	-2	nt	4	nt	nt	nt

Compound activity from PubChem BioAssay.
